# Only a selection was taken, and hits are over-represented in it overall.
# ERK EGF block = EGF-driven ERK pathway inhibition. HEK293-V1b, EGF-stimulated phospho-ERK AlphaScreen. Potency, µM (doses to about 11.5 µM), for the others: at the top dose activity change, negative = inhibition, usual class: inhibitors. actives 0.41% (n = 130,000);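 note: potency is the fitted concentration of half-maximal effect; plate controls were stimulated vehicle wells for no effect and unstimulated vehicle basal for full effect; nearly all actives have a fitted effect of over 55% in size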
#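 EGF-stimulated (25 nM, 5 min) phospho-ERK in HEK293 cells stably expressing V1b, cells pretreated 30 min with compound at 37C. Homogeneous AlphaScreen read on lysates.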
# ERK pERK EGF = reduces EGF-stimulated ERK phosphorylation in HEK293 cells | HEK293 EGF-stimulated ERK phosphorylation, AlphaScreen | shares compounds with ERK EGF block | actives 60% (n = 60) | Potency, µM (top dose mostly 57.5 µM), inactives show at the top dose activity change, negative = inhibition, usual class: inhibitors
# c-Raf inh = blocks human c-Raf kinase activity; shares compounds with ERK EGF block; c-Raf kinase inhibition, homogeneous biochemical assay; activity change, negative = inhibition, % at 76.9 µM; 70 tested, under 10 active
# MEK inh = MEK1 (human) kinase inhibition. homogeneous MEK kinase activity assay, ERK pathway. 70 tested, under 10 active. Potency, µM (highest dose often 76.9 µM), without a hit: at the top dose activity change, negative = inhibition, hits mostly inhibitors. shares compounds with ERK EGF block
# Target sequence (Q02750 whole entry, looked up): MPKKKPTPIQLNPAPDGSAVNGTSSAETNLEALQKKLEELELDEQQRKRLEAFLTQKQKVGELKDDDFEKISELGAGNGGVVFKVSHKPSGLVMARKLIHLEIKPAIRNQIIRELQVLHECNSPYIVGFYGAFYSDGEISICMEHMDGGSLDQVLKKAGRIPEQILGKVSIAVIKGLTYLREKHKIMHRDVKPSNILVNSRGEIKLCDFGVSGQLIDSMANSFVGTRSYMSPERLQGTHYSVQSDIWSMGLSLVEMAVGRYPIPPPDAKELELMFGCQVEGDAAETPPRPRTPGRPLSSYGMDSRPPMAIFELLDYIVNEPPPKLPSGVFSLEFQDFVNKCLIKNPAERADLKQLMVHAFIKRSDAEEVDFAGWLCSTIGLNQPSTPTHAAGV
# An asterisk follows results filed as active; u = inconclusive; x = not tested or not shown; [ ] = remark or other dose. Calls come from the whole dose curve; as a rule, active = well fitted curve in the direction sought with a large enough effect; inconclusive = small, poorly fitted or top-dose-only effect, or another doubt; inactive = no such curve, though single readings can be large; an effect the other way counts as inactive or inconclusive.
SMILES,ERK EGF block,others
COc1cc(C(=O)Nc2ccc(Cl)c([N+](=O)[O-])c2)cc(OC)c1OC,2%,
O=C1c2ccccc2C(=O)c2c1cccc2N1CCCC1,10µM*,ERK pERK EGF=16µM*;c-Raf inh=u;MEK inh=u
COc1ccc2c(c1)[nH]c1c(=O)n(Cc3ccncc3)cnc12,6%[57.5 µM],
Nc1nc(Cl)nc2c1ncn2[C@@H]1O[C@H](COP(=O)(O)OP(=O)(O)OP(=O)(O)O)[C@H](O)[C@H]1O,5%,
COc1ccc2cc(S(=O)(=O)N3CCCCCC3)ccc2c1,-15%,
Cc1ccc2nc(-c3ccccc3)c(-c3ccccc3)nc2c1,-10%,
COC(=O)C=P(c1ccccc1)(c1ccccc1)c1ccccc1,-3%,
CCCC[P+](CCCC)(CCCC)Cc1ccc(NC(=O)[C@@H](Cc2ccc3ccccc3c2)NC(=NC2CCCCC2)NC2CCCCC2)cc1,-5%,
CCc1ccc(N=c2c([N+](=O)[O-])nn(-c3ccc4c(c3)OCCO4)n2O)cc1,28µM*,
COc1cccc2[nH]c3c(=O)n(CCCN4CCOCC4)cnc3c12,-1%[57.5 µM],
C=CC[C@@](C(C)=O)(C(=O)OC)C(NC(=O)OC)c1ccccc1 (some centres not stated),-2%,
C/C=C(/C)C(=O)OC1C(OC(C)=O)[C@@]2(CO)C(O)C[C@@]3(C)C(=CCC4[C@@]5(C)CCC(OC6OC(C(=O)O)[C@@H](O[C@@H]7OC(CO)C(O)C(O)C7O)C(O)[C@H]6O[C@@H]6OC(CO)C(O)C(O)C6O)[C@](C)(CO)C5CC[C@@]43C)C2CC1(C)C (some centres not stated),7%,
N#CCCn1c(=O)c(-c2cccs2)nc2cnc(N3CCNCC3)nc21,1%,
Oc1c(CN2CCOCC2)cc2c(c1-c1c(O)c(CN3CCOCC3)cc3c1CCCC3)CCCC2,-15%,
COc1cc(/C=C/C(=O)c2cccs2)cc(OC)c1OC,-7%,
CC1CCC(C(C)C)[C@H](OC(=O)c2ccccc2)C1 (some centres not stated),17%,
CC1(C)OC(c2ccccc2)=C/C(=C/C=C2C(=O)c3ccccc3C2=O)O1,u,ERK pERK EGF=u;c-Raf inh=-12;MEK inh=-7%
O=c1c(CCc2ccccc2)nc2cnc(Oc3ccccc3)nc2n1C[C@H]1CCCO1,-1%,
COc1cccc([C@@H]2Oc3ccc(Br)cc3C[C@H]2OC(=O)N[C@H](C)C2CCCCC2)c1,-19%,
COC(=O)C1=C(C(=O)OC)[C@@H]2N(Cc3ccccc3)c3ccccc3[C@@]23C[C@@H](C(=O)OC)N(C(=O)NCc2ccccc2)C3=C1,-1%,
CCCN1C(=O)/C(=C/c2ccc(N3CCOCC3)cc2)NC1=S,-4%,
C#C[C@]1(O)CC[C@@H]2[C@H]3CCC4=Cc5oncc5C[C@]4(C)[C@@H]3CC[C@@]21C,-4%[25.7 µM],
CCCN1C(=O)/C(=C2/C=Cc3ccccc3N2CC)SC1=S,5.6µM*,ERK pERK EGF=10µM*;c-Raf inh=-8;MEK inh=-2%
CCCOc1ccc(/C=N/Nc2ccccc2[N+](=O)[O-])c(O)c1,u,ERK pERK EGF=u;c-Raf inh=u;MEK inh=-3%
CN(C)Cc1ccccc1-c1nc(N(C)Cc2ccco2)c2ccccc2n1,20%,
SMILES,ERK EGF block,others
Cc1ccc(NNc2c(C)nc3ccccc3nc2=O)cc1,x,ERK pERK EGF=8.9µM*;c-Raf inh=-6;MEK inh=24%
O=C(NCc1ccc2c(c1)OCO2)O[C@@H]1C(=O)c2cc(Br)ccc2O[C@H]1c1ccc2c(c1)OCO2,-11%,
O=C(O)c1cccc(Nc2ncnc3ccc(Br)cc23)c1,-9%[57.5 µM],
CCOc1ccc(/C(O)=C2/C(=O)C(=O)N(c3ncccn3)C2c2ccccc2)cc1 (configuration not stated),x,ERK pERK EGF=-6%;c-Raf inh=4;MEK inh=0%
NS(=O)(=O)c1ccc(Oc2ccc(S(N)(=O)=O)cc2)cc1,-10%,
C[C@@H](NC(=O)c1nc[nH]c1C(=O)N[C@@H](Cc1ccccc1)C(=O)OCc1ccccc1)c1ccccc1,10%[57.5 µM],
CCC1CN2CCC1CC2[C@@H](NC(=S)Nc1cc(C(F)(F)F)cc(C(F)(F)F)c1)c1cccc2ccc(OC)cc12 (some centres not stated),1%,
C=C[C@H]1CN2CC[C@@H]1C[C@H]2[C@@H](O)c1ccnc2ccc(OC)cc12,14%[25.7 µM],
Cc1cccc(C)c1NC(=O)c1cccc2c1-c1ccccc1C2=O,2%,
COc1cc2ncnc(Nc3ccc(F)c(Cl)c3)c2cc1OCCCN1CCOCC1,x,c-Raf inh=-23;MEK inh=4%
CCc1cccc2c(-c3ccccc3)c3c(nc12)OCC3,-2%,
Cc1cc2nc3ccc(=[N+](C)C)cc-3sc2cc1N,u,ERK pERK EGF=11%;c-Raf inh=u;MEK inh=u
C=CCOC(=O)N[C@H](/C(C(=O)OC)=C(\C)NCc1ccccc1)c1ccc2c(c1)OCO2,-4%,
Cc1ccc2c(c1)S/C(=C/c1ccc[n+](C)c1)N2CCO,-5%,
Cc1ccc(CNCCNCCO)s1,-5%,
COc1ccc(C(=O)N(O)c2ccccc2)cc1,-7%,
CCn1ccnc1CN1CCc2c([nH]c3ccccc23)C1C(C)(C)C (configuration not stated),32µM*,
COc1cc(C=C2C(=O)c3ccccc3C2=O)cc(OC)c1,-3%[57.5 µM],
Cc1ccc2nc(=O)c(NNc3ccccc3)cnc2c1,14µM*,c-Raf inh=-16;MEK inh=4%
CCCCC/C=C\C[C@@H]1O[C@H]1C(O)/C=C\C/C=C\CCCC(=O)O (some centres not stated),1%,
COC(=O)[C@H](COC(C)(C)C)NC(=O)O[C@@H]1C(=O)c2ccc(OC)cc2O[C@H]1c1cccc(C(F)(F)F)c1,-19%,
O=C(NCc1ccccn1)c1cc(-c2ccc(Cl)cc2)nc2ccccc12,-2%,
O=C1c2ccccc2C(=O)c2c([N+](=O)[O-])ccc(O)c21,-14%[57.5 µM],
COc1cccc(/C=N/Nc2cc(-n3nc(C)cc3-c3ccccc3)ncn2)c1O,8.9µM*,ERK pERK EGF=11µM*;c-Raf inh=u;MEK inh=-7%
COc1ccc2c(c1)O[C@@H](c1ccc3c(c1)OCO3)[C@H](OC(=O)NS(=O)(=O)c1ccc(C)cc1)C2=O,-4%,
SMILES,ERK EGF block,others
O=C(O)c1cccc2c1C(=O)c1ccccc1C2=O,8%,
O=P1(O)Oc2c(-c3ccccc3)cc3ccccc3c2-c2c(c(-c3ccccc3)cc3ccccc23)O1,1%,
Cc1ccc(NN=C2c3ccccc3-c3ccccc32)cc1,-1%,
CC(/C=C/c1ccccc1)=N\Nc1ccccc1[N+](=O)[O-],7.9µM*,ERK pERK EGF=8.9µM*;c-Raf inh=-3;MEK inh=-6%
COc1cc(C(=O)NNc2nc3cc4c(cc3s2)OCO4)cc(OC)c1OC,6%,
COc1ccc(-c2n(CC(=O)OC3CC(C)CCC3C(C)C)c3ccccc3[n+]2C)cc1 (configuration not stated),1.8µM*,ERK pERK EGF=-13%;c-Raf inh=-12;MEK inh=-7%
CCCn1c(-c2ccc(F)cc2)nc2c(NC3CC4CCC(C3)N4C)nc(C)nc21 (configuration not stated),1%,
CO[C@@H]1C=CO[C@]2(C)Oc3c(C)c(O)c4c(O)c(c(C=NN5CCN(C)CC5)c(O)c4c3C2=O)NC(=O)C(C)=CC=C[C@H](C)[C@H](O)[C@H](C)[C@H](O)[C@H](C)[C@H](OC(C)=O)[C@H]1C,4%[25.7 µM],
Cc1ccc(SC[C@H](c2ccccc2)N2CCN(C)CCC2=O)cc1,-16%[57.5 µM],
COC(=O)CC1c2ccccc2C=C(C2CC2)N1C(=O)OC (configuration not stated),-10%,
N#CC(=C(\N)Sc1ccccc1N)/C(C#N)=C(/N)Sc1ccccc1N,1.4µM*,c-Raf inh=-14
CC1OC(OC2C(OC3C(O[C@H]4CC[C@]5(C)C6C=C[C@]78OC[C@@]9(CC[C@@H](C)[C@H](C)C97)[C@H](O)C[C@@]8(C)[C@]6(C)CC[C@H]5C4(C)C)OC(C)C(O)C3O)OC(CO)C(O)C2O)C(O)C(O)C1O (some centres not stated),11µM*,
